Screening results from PubChem.
Hits are enriched below; roughly 21% of the tested compounds scored in any of these assays.
RORg inh: qHTS for inhibitors of ROR gamma transcriptional activity; Nuclear receptor ROR-gamma (Mus musculus), P51450; Drosophila S2 Gal4-RORgamma UAS-luciferase reporter, 20 h; 310,000 compounds, 5.4% hits; Potency, µM (titrated, usually from 53.6 µM), inactives show at the highest dose activity change, negative = inhibition, hits mostly inhibitors; further: potency means the concentration at half of the fitted maximal effect; nearly all actives have a fitted effect of over 60% in size
Target sequence (P51450 whole entry, looked up, the tested form may be a part): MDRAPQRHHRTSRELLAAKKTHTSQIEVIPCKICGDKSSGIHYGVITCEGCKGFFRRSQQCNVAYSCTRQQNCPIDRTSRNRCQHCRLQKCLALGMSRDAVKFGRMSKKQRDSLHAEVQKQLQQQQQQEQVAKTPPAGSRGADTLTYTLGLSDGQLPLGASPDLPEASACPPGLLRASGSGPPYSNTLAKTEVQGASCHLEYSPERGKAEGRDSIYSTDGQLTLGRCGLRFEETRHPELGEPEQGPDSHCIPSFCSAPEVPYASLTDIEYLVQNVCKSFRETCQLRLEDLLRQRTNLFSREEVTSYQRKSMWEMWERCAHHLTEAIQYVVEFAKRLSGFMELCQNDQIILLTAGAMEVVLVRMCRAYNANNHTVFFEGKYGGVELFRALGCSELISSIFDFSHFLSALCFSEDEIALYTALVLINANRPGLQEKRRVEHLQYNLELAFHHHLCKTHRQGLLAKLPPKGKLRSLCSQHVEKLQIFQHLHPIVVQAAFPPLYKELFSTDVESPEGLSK
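In this cell-based reporter format, copper sulfate (700 uM final) drives Gal4–ROR gamma fusion expression from a metallothionein promoter in Drosophila Schneider cells; compounds preincubated 1 hr, reporter read after 20 hr at ambient temperature.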
Gal4-VP16 FLuc: VP16 counterscreen qHTS for inhibitors of ROR gamma transcriptional activity; Drosophila S2 Gal4-VP16 UAS-luciferase, luminescence, 20 h; Potency, µM (doses to about 53.6 µM), for the others: top-dose activity, negative = inhibition, actives largely listed as inhibitors; 310,000 compounds, 3.5% hits; AID 2546, 2010;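 further: Gal4-VP16 expression switched on by copper sulfate through the metallothionein promoter; potency means the concentration at half of the fitted maximal effect; nearly all actives have a fitted effect of over 50% in size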
TDP1 cell CPT: qHTS for Inhibitors of human tyrosyl-DNA phosphodiesterase 1 (TDP1): qHTS in cells in presence of CPT | chicken DT40 Tdp1-/-;hTDP1 cells + 20 nM CPT, ATP luminescence, 48 h | Potency, µM (highest dose often 46.2 µM), for inactives: at the highest dose activity change, negative = growth inhibition, hits mostly inhibitors | 420,000 compounds, 12% hits | AID 686979, 2013; further: potency means the concentration at half of the fitted maximal effect; nearly all actives have a fitted effect of over 55% in size
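Cell growth measured by CellTiter-Glo luminescence after a minimum 48 h, 37 C compound exposure with 20 nM CPT in Tdp1-knockout DT40 cells stably expressing hTDP1, seeded 400/well; qHTS titration format.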
ELG1 DNA repair: qHTS screen for small molecules that inhibit ELG1-dependent DNA repair in human embryonic kidney (HEK293T) cells expressing luciferase-tagged ELG1; Potency, µM (series often up to 46.1 µM), without a hit: at the highest dose activity change, negative = inhibition, actives largely listed as inhibitors; AID 504467, 2011; 330,000 compounds, 2.3% hits; HEK293T ELG1-luciferase reporter, luminescence, 16 h; DNA damage induced by 5-fluorouridine; further: potency means the concentration at half of the fitted maximal effect; nearly all actives have a fitted effect of over 55% in size
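Cells (2,000 per well) received 5-fluorouridine plus test compound or DMSO and were incubated 16 hr at 37 °C, 5% CO2. Luciferase activity was read by luminescence 30 min after ONE-Glo addition; signal suppression marked inhibition of damage-induced ELG1 function.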
IL-1B inflam inh: qHTS for Inhibitors of Inflammasome Signaling: IL-1-beta AlphaLISA Primary Screen; THP-1 LPS/ATP IL-1B secretion, AlphaLISA, 16 h; hits give low values; activity change, % at 57.5 µM; 360,000 compounds, 4.7% hits; in the data active means activity change below about -50%; inconclusive means mostly about -30% to -49%
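Secreted IL-1B measured by AlphaLISA bead assay after 16 h compound exposure of THP-1 cells; compounds (final up to 57.5 uM) added 1 h before LPS (250 ng/mL) and ATP (1.25 mM) stimulation; lower signal means less secretion.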
DT40 TDP1 no CPT: qHTS for Inhibitors of human tyrosyl-DNA phosphodiesterase 1 (TDP1): qHTS in cells in absence of CPT | DT40 Tdp1-/- hTDP1 cells, no CPT, ATP luminescence, 48 h | Potency, µM (series often up to 46.2 µM), without a hit: at the top dose activity change, negative = growth inhibition, usual class: inhibitors | 420,000 compounds, 15% hits; further: potency means the concentration at half of the fitted maximal effect; nearly all actives have a fitted effect of over 55% in size
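Luminescent ATP content (CellTiter-Glo) served as the growth readout. Knockout chicken DT40 cells expressing human TDP1 were exposed to compounds without camptothecin for a minimum 48 hr at 37 °C.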
An asterisk follows results filed as active; ? = inconclusive; . = not tested or not shown; [ ] = another dose, or the depositor's remark. Unless noted, the call rests on the fitted dose curve; in most records, active means well fitted curve in the direction sought with a large enough effect; inconclusive means small, poorly fitted or top-dose-only effect, or another doubt; inactive means no such curve, though single readings can be large; an effect the other way counts as inactive or inconclusive. On the % scale 0 is the no-effect control and ±100 the full control effect.

SMILES | RORg inh | Gal4-VP16 FLuc | TDP1 cell CPT | ELG1 DNA repair | IL-1B inflam inh | DT40 TDP1 no CPT
CCc1ccccc1NC(=O)Cn1cc(C(=O)c2ccc(Cl)cc2)c(=O)c2ccc(C)nc21 | . | . | 1% | . | . | 5%
CCOC(=O)c1c(C)oc2ncnc(Nc3ccc(OC)cc3OC)c12 | . | . | 15% | . | . | 5%
O=C(CCNc1cccc(Cl)c1)c1cccs1 | 25% | -3% | 10µM* | ? | 0 | 15µM*
CCCn1cnc2c(SCc3ccccc3)nc(N)nc21 | . | . | 3% | . | -21 | ?
CCNc1nc2c(c(=O)n(Cc3ccccc3)c(=O)n2C)n1Cc1ccccc1 | -2% | 0% | ? | 13µM* | ? | ?
Cc1ccc(NC(=O)CC2SC(=O)NC2=O)cc1 (stereo unspecified) | 5µM* | 4.5µM* | 2.6µM* | 0% | -4 | 5.8µM*
Cc1ccc(C(=O)CCS(=O)(=O)c2ccc(Cl)cc2)cc1 | 16µM* | ? | 2.9µM* | -2% | 0 | 2.9µM*
CC(C)c1nnc(NC(=O)c2cccs2)s1 | ? | ? | 2% | ? | -17 | -7%
CCOC(=O)C(C(=O)Nc1nc2ccccc2s1)C1CCCCC1 (stereo unspecified) | 5µM* | -1% | ? | -5% | 40 | -27%
CCn1nc(-c2ccccc2C)nc2c(=O)n(C)c(=O)nc1-2 | . | . | 1µM* | . | . | 1µM*
COc1ccc(C(=O)NC2CCN(CC(=O)Nc3cccc(OC)c3)CC2)cc1 | -5%[1.91 µM] | 28% | -12% | -10% | -23 | 17%
CCOc1ccc(CN2CCNC(=O)C2CC(=O)NCc2ccccn2)cc1 (stereo unspecified) | 11µM* | -7% | -1% | 14% | 21 | -3%
O=C(NNC1=Nc2ccccc2SC1)c1cccc([N+](=O)[O-])c1 | ? | -26% | 16µM* | 16µM* | 53 | 23µM*
Cc1ccc(C)c(-n2sc3ccc(F)cc3c2=O)c1 | . | . | 3.3µM* | -26% | -106* | 3.7µM*
O=C(Nc1ccc(Cl)c(Cl)c1)C1C2C=CC3(O2)C1C(=O)N(CCN1CCCCC1)C3C(=O)NC1CCCCC1 (stereo unspecified) | -1% | -3% | ? | -6% | -81* | ?
O=C(Cn1cnc2c(cnn2-c2ccc(F)cc2)c1=O)N1CCN(c2ccccc2F)CC1 | -13% | -12% | -20% | 18µM* | -2 | -29%
CCCCC(=O)Nc1c(C)cc(C)cc1Cl | -30% | 8% | -7% | 11% | -29 | -19%
Cc1ccc(Nc2nnc(-c3ccc(N4CCOCC4)c([N+](=O)[O-])c3)c3ccccc23)cc1 | 0% | 1% | 12µM* | ? | 0 | 10µM*
COc1cccc(CNc2nc3cc(-c4cnn(Cc5ccccc5)c4)sc3c(=O)n2C)c1 | . | . | ? | . | 0 | ?
Cc1cccc(NC2=NC(=S)N(CC#N)C23CCCCC3)c1 | 11µM* | ? | -3% | 5% | -21 | -17%
CCN(C(=O)COC(=O)/C=C/c1ccc(Cl)c(Cl)c1)c1c(N)n(Cc2ccccc2)c(=O)[nH]c1=O | . | . | 3.7µM* | . | 17 | 2.1µM*
CN(C)CCCNc1nc2cc(-c3cnn(C)c3)sc2c(=O)n1C | . | . | -27% | . | 7 | -12%
Cc1cc(C)cc(Nc2nc3ccccc3c(=O)[nH]2)c1 | -41% | -1% | -30% | 12% | -5 | ?
O=C1CC2(CCN(C(=O)c3cccc(F)c3)CC2)Oc2ccccc21 | . | . | -28% | 3% | -10 | ?
CCn1cc(S(=O)(=O)c2cccc(Cl)c2)c(=O)c2cc(F)c(N3CCC(C)CC3)cc21 | . | . | -4% | . | . | -12%
SMILES | RORg inh | Gal4-VP16 FLuc | TDP1 cell CPT | ELG1 DNA repair | IL-1B inflam inh | DT40 TDP1 no CPT
COc1ccc(N/C(N)=N/c2nc(C)cc(=O)[nH]2)cc1 | 3% | -8% | -10% | 16% | 21 | -3%
CCCCN(C)CCCNC(=O)c1cn(CC)c2ccc(S(=O)(=O)N3CCc4ccccc4C3)cc2c1=O | 12% | -7% | 21µM* | 2% | -63* | 23µM*
CCOc1cccc(-c2cc(C(=O)Nc3ccon3)c3ccccc3n2)c1 | ? | -5% | ? | 13µM* | -11 | 9.2µM*
CCCNc1ncc2c(=O)[nH][nH]c(=O)c2n1 | . | . | 18% | . | 7 | -6%
O=C(O)CCCCCCCCCC(=O)c1cccs1 | 10µM* | 3.5µM* | -2% | 13% | 17 | -1%
COCCN=c1scc(-c2ccc3c(c2)NC(=O)CO3)n1/N=C(\C)c1ccc(O)cc1 | ? | ? | ? | 18µM* | -61* | ?
Cn1c(=O)c2c(nc(CN3CCN(CCO)CC3)n2Cc2ccccc2Cl)n(C)c1=O | -33% | 1% | 7% | -3% | -11 | -2%
